Assay results from PubChem BioAssay AID463173 (ICCB-Longwood Screening Facility, Harvard Medical School, 2010).
The whole screen tested about 52,000 compounds, of which about 4,300 (8.3%) were called active. The list comes from a sample in which actives are over-represented; it also holds similar structures and randomly drawn compounds. Values without a mark were called inactive. No stated cut-off is given here; in the data, active means survival mostly below about 52% (no sharp cut-off); inactive means mostly above about 56%.

What follows are compounds tested on DeltatarO mutant (assay: growth inhibition of S. aureus wild type versus tarO mutant, primary screen, teichoic acid synthesis inhibitors, RN4220, OD600 (AID 463173)). Settings: OD600, 18 h, stronger effect = lower value, screened at 18.75 µg/mL (by protocol).
With COc1ccc(NC(=O)CSc2cc(-c3ccccc3)nc(C)n2)cc1 the survival was 94%.
Compound Cc1ccc(C)c(CNC(=O)c2sc3ncnc(N(C)C4CCCCC4)c3c2C)c1 has a survival of 115%.
CSc1ccc(CCNC(=O)c2ccc3c(c2)nc2n3CCCCC2)cc1 showed a survival of 82%.
For CC1(C)C(=O)N(CC(=O)Nc2ccc(Cl)cc2)c2ccccc21, the survival was 83%.
COc1cccc(CNC(=O)c2c(C)oc3ncnc(N4CCOCC4)c23)c1 was tested, and the survival was 87%.
COc1ccccc1NC(=O)Cn1c(=O)n(CCc2ccccc2)c(=O)c2sc3ccccc3c21 gave a survival of 74%.
Compound Cn1c(=O)c2c(nc(NCc3ccccc3)n2Cc2ccccc2Cl)n(C)c1=O has a survival of 58%.
In the case of Cc1ccc(OCC(=O)Nc2nnc(S(=O)(=O)N3CCc4ccccc43)s2)cc1, the survival is reported as 13% (active).
With O=C(Nc1ccc(F)cc1)c1oc2ccccc2c1NC(=O)C12CC3CC(CC(C3)C1)C2 the survival was 96%.
In the case of CCOc1cccc(NC(=O)CSc2ncc(-c3ccc(Cl)cc3)[nH]2)c1, the survival is reported as 39% (active).
Compound CCc1ccccc1N(CC)C(=O)c1c(C)oc2ncnc(N3CCOCC3)c12 has a survival of 96%.
With Cc1ccc2c(CC(=O)Nc3cccc(C(F)(F)F)c3)coc2c1 the survival was 1% (active).
In the case of O=C(COc1ccccc1F)Nc1ccc(Cl)c(-c2nc3ccccc3[nH]2)c1, the survival is reported as 33% (active).
In the case of CCOC(=O)c1c(S(=O)(=O)NCC(=O)NCc2ccccc2Cl)c(C)n(C)c1C, the survival is reported as 97%.
Work on CC(=O)Nc1ccc(S(=O)(=O)NCCc2csc3nc(-c4ccc(Cl)cc4)nn23)cc1 yielded a survival of 70%.
CCC(C)NC(=O)c1ccc2c(c1)N(Cc1ccccc1F)C(=O)c1ccccc1S2=O (stereo not given) was tested, and the survival was 64%.
Work on CCN(Cc1ccccc1)C(=O)CN1C(=O)COc2ccc(S(=O)(=O)NC3CCCC3)cc21 yielded a survival of 78%.
For CCOC(=O)c1c(C)[nH]c(C)c1S(=O)(=O)NCC(=O)Nc1cccc(SC)c1, the survival was 66%.
COc1ccc(C2CC(=O)Nc3c2c(=O)[nH]c2nc4ccccc4n32)cc1 (stereo not given) gave a survival of 66%.
In the case of CCOC(=O)c1ccc(N2C(=O)c3n[nH]c(-c4ccco4)c3C2c2cccc(O)c2)cc1 (stereo not given), the survival is reported as -8% (active).
In the case of Cc1ccc(NC(=O)Cn2c(=O)ccc3cc(S(=O)(=O)N4CCCC4)ccc32)cc1C, the survival is reported as 98%.
With CS(=O)(=O)Nc1ccc(-c2nc3ccccc3s2)cc1 the survival was 48%.
With Cc1cccc(NC(=O)c2ccc(-n3cnc4cccnc43)cc2)c1C the survival was 82%.
In the case of COc1ccc(-n2c(=O)c3ccc(C(=O)NCc4ccc(C)cc4)cc3n(Cc3ccc(F)cc3Cl)c2=O)cc1, the survival is reported as 99%.
COc1ccccc1CNC(=O)CCCn1c(=O)c2ccccc2n(Cc2ccc(C)cc2)c1=O showed a survival of 132%.
Cc1ccccc1NC(=O)c1c(NC(=O)c2ccco2)sc2c1CCC(C(C)(C)C)C2 (stereo not given) showed a survival of 74%.
In the case of Cc1ccccc1Cn1c(COc2ccc(Cl)cc2)nc2ccccc21, the survival is reported as 114%.
O=C(CS(=O)(=O)c1nc(-c2ccc(Cl)cc2)cn1-c1ccccc1)Nc1ccc(F)cc1F was tested, and the survival was 50% (active).
COc1ccc2c(c1)CCc1c(C(=O)Nc3c(C)nn(Cc4ccc(Cl)c(Cl)c4)c3C)noc1-2 was tested, and the survival was 153%.
Cc1nnc(NC(=O)c2nc(SC(C)C)ncc2Cl)s1 was tested, and the survival was 72%.
In the case of COc1cc(OC)c(NC(=O)c2cnn(-c3ccccc3)c2-n2cccc2)cc1Cl, the survival is reported as 84%.
O=C(Cn1ccc2cc(S(=O)(=O)N3CCCCCC3)ccc21)NCc1ccccc1Cl was tested, and the survival was 77%.
Cc1ccc(CSc2nnc(-n3c(=O)c(C#N)cc4c(=O)n5cccc(C)c5nc43)s2)cc1 showed a survival of 101%.
CCC(=O)Nc1ccccc1-c1nc2ccccc2n(C(C)C(=O)Nc2ccc(OC)cc2)c1=O (stereo not given) gave a survival of 55%.
With COc1ccc(Nc2nc3ccccc3c3nnc(C)n23)cc1Cl the survival was 48%.
Compound O=C(NCCC1=CCCCC1)c1ccc2c(c1)ncn2-c1cccc(Cl)c1 has a survival of 98%.
Compound CCOC(=O)c1c(C)oc2ccc(N(C(=O)c3ccncc3)S(=O)(=O)c3ccc(F)cc3C)cc12 has a survival of 79%.
For N#C/C(=C\c1ccc(OCc2ccc(Cl)cc2Cl)cc1)c1nc2ccccc2[nH]1, the survival was 103%.
With Cc1oc(-c2ccccc2Cl)nc1CS(=O)(=O)CC(=O)NC(C)c1ccccc1 (stereo not given) the survival was 63%.
Cc1ccc(CNC(=O)C(=O)NCC(c2cccs2)S(=O)(=O)c2ccc(C)cc2)cc1 (stereo not given) was tested, and the survival was 98%.
With CCCCNC(=O)c1cc(-c2ccc(Cl)c(Cl)c2)on1 the survival was 45% (active).
In the case of COc1ccc(NC(=O)Cn2cc(C(=O)C3CCCCC3)c3ccccc32)cc1, the survival is reported as 71%.
COc1cc(NS(=O)(=O)c2cc(Br)cc3c2N(C(C)=O)C(C)C3)cc(OC)c1 (stereo not given) was tested, and the survival was 20% (active).
With Cc1ccc2nc(-c3cccc(NC(=O)CSc4ccc(Cl)cc4)c3)oc2c1 the survival was 56%.
In the case of CC(=O)NC1=NN(C(C)=O)C2(S1)C(=O)Nc1ccccc12 (stereo not given), the survival is reported as 90%.
